High-throughput results as filed in PubChem.
SENP8 block-1 – inhibitors of human SENP8 protease | Q96LD8 | recombinant SENP8, Nedd8 substrate fluorescence | inhibition, % at 20 µM | 360,000 tested, 0.64% active | AID 602440; in the data active = inhibition mostly above about 40%, no sharp cut-off; inactive = mostly below about 27%
Target sequence (Q96LD8 whole entry, looked up): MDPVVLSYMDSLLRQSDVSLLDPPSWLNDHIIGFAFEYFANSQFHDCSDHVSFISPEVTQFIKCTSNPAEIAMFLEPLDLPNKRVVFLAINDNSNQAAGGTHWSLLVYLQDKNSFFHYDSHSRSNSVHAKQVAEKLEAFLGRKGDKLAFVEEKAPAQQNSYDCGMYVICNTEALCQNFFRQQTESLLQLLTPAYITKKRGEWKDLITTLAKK
PPC-1+TRAIL kill – kills PPC-1 cancer cells in the presence of TRAIL; PPC-1 cells + TRAIL, ATPLite viability luminescence; cell killing (% activity), % at 4 µM or 5 µM; 220,000 tested, 0.41% active;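 active = cell killing above 50% in the first pass at 4 µM, then a duplicate retest at 5 µM averaging 50% or more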;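 note: plate controls were cells with TRAIL plus DMSO for no effect and medium-only wells lacking cells for full effect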
SENP6 inh – inhibitors of human SENP6 protease | Q9GZR1 | Recombinant SENP6 catalytic domain, aminoluciferin luminescence | inhibition, % at 10 µM | 330,000 tested, 1.8% active;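 active = inhibition above about 50% at the single tested dose, limit read from the data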;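 note: plate controls were DMSO wells with enzyme for no effect and DMSO wells lacking enzyme for full effect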
SENP8 block-2 – inhibitors of human SENP8 protease. 330,000 tested, 1.2% active. purified SENP8, Z-RLRGG-aminoluciferin cleavage, luminescence. Q96LD8. AID 2540. inhibition, % at 10 µM; in the data active = inhibition above about 50%
TRAIL sens C8 – sensitizes caspase-8 expressing cells to TRAIL. NB7+C8 cells + TRAIL, ATPlite viability luminescence. inhibition (viability loss, TRAIL sensitization), % at 10 µM. 360,000 tested, 1% active. AID 624354;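 active = compounds causing at least 50% loss of cell viability in the single-dose screen, relative to plate controls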
SENP7 block – inhibitors of human SENP7 protease; inhibition, % at 5 µM; 330,000 tested, 1.5% active; Q9BQF6; recombinant SENP7, Z-RLRGG-aminoluciferin luminescence, 40 min; AID 434973;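 active = inhibition above about 50% at the single test dose, limit read from the data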;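 note: plate controls were DMSO with enzyme for no effect and no enzyme buffer wells for full effect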
Target sequence (Q9BQF6 706-1050 limits assumed): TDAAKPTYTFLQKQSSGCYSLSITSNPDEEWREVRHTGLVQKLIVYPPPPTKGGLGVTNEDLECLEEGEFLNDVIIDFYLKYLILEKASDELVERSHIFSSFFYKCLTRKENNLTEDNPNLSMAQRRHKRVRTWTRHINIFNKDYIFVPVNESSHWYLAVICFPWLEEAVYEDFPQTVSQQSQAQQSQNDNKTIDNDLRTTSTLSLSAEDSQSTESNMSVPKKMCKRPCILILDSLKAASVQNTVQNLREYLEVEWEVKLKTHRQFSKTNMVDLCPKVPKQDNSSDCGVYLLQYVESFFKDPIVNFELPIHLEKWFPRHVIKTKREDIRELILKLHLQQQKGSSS
PPC-1 tox – PPC-1 cell cytotoxicity | shares compounds with PPC-1+TRAIL kill | PPC-1 viability, ATPlite luminescence, overnight | cytotoxicity, % at 5 µM | 1,200 tested, 50% active | AID 1447;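 active = reconfirmed compounds whose average cytotoxicity reaches 50% or more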;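 note: 0% = DMSO-treated cells and 100% = wells holding medium but no cells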
* = called active by the depositor; . = no result shown. In the library only some 3% were active in any assay of this set; here they are far more common.

SMILES	SENP8 block-1	PPC-1+TRAIL kill	SENP6 inh	SENP8 block-2	TRAIL sens C8	SENP7 block	others
Cc1ccc2cc(NC(=O)c3ccccc3C)ccc2n1	3	.	44	16	23	44
CCN1CCN(CCCNC(=O)c2ccc(/C=C3/Oc4ccccc4N(Cc4cccc(C)c4)C3=O)cc2)CC1	-366	.	-11	-4	55*	2
CC(C)[C@@H](C(=O)NCc1ccco1)N1C(=O)N2CCc3c([nH]c4ccccc34)[C@@]2(C)C1=O	-10	.	-14	-11	4	-14
O=C(O)CCCCCCCCCCCNC(=O)NC12CC3CC(CC(C3)C1)C2	28	.	-8	-5	-20	5
O=C(Nc1ccc([N+](=O)[O-])cn1)c1ccc2c(c1)OCO2	9	-7	24	-14	5	67*
Cc1ccc(-c2nn(Cc3ccccc3)cc2/C=C/C(=O)O)cc1	18	2	-12	-6	4	-3
O=C(c1ccccc1)c1ccc(N2CCOCC2)cc1	-54	.	.	.	23	.
CN(C(=O)c1ccc(NC(=O)Cc2ccc(NC(=O)C3CCCN(S(=O)(=O)c4cccc([N+](=O)[O-])c4)C3)cc2)cc1)C1CCCC1 (stereo not given)	9	.	.	.	-10	.
Clc1ccc(OCc2nc3ccccc3[nH]2)cc1	-3	33	72*	56*	37	82*	PPC-1 tox=36
Oc1ccc(-c2nnc(-c3ccc(O)cc3)nn2)cc1	18	53*	48	39	64*	19	PPC-1 tox=54*
COC(=O)c1ccccc1NC(=O)CSc1nnc(-c2ccc(C)cc2)o1	.	11	.	.	.	.
CCCN(CCC)CCCNC(=S)Nc1ccc2nc3n(c(=O)c2c1)CCCCC3	-13	2	0	-5	5	3
CCc1c(C)n2nc(C)cc2[nH]c1=O	-23	14	4	-1	-19	2	PPC-1 tox=12
Cc1ccccc1C(=O)Nc1ccc2c(c1)OCO2	28	48	28	17	41	39	PPC-1 tox=52*
COc1ccc(S(=O)(=O)N2CCN(c3ccc4nnc(-c5ccccc5)n4n3)CC2)cc1	-67	-21	8	2	54*	-1
COc1ccccc1NC(=S)NCc1cccnc1	17	21	5	-1	-2	2
O=C(Nc1nccs1)c1cn2ccccc2n1	2	61*	21	31	40	46	PPC-1 tox=59*
COc1ccc(-c2nnc(-c3ccc(N(C)C)cc3)o2)cc1	-304	21	3	-10	2	4
CC(C)(C)c1ccc(C(O)CCCN2CCC(C(O)(c3ccccc3)c3ccccc3)CC2)cc1 (stereo not given)	9	32	-6	-1	60*	5
O=C(CN1C(=O)c2ccccc2S1(=O)=O)c1ccc2c(c1)OCCO2	5	84*	-28	9	85*	3	PPC-1 tox=82*
Nc1ccc2c(c1)C/C(=C/c1ccco1)C2=O	-387	4	-40	-3	41	-8
Oc1ccc(NCc2ccc(OCc3ccccc3)cc2)cc1	32	.	.	.	8	.
CCOc1ccc(-c2ccc(SCC(=O)NCC3CCCO3)nn2)cc1 (stereo not given)	8	26	-17	2	52*	-1	PPC-1 tox=35
CCOC(=O)N1CCN(C(=O)c2cc(-c3ccc(OCC)cc3)nc3ccccc23)CC1	-314	82*	-11	-9	89*	-9	PPC-1 tox=83*
Cc1ccnc(NC(=O)COc2ccccc2[N+](=O)[O-])c1	-2	44	.	.	52*	.	PPC-1 tox=52*
SMILES	SENP8 block-1	PPC-1+TRAIL kill	SENP6 inh	SENP8 block-2	TRAIL sens C8	SENP7 block	others
O=C(N/N=C/c1cc(Br)cs1)c1ccc2c(c1)OCCO2	7	58*	-4	-22	69*	-6	PPC-1 tox=60*
O=C1CCCN1CC(O)CS(=O)(=O)Cc1ccc(Cl)cc1 (stereo not given)	19	.	-20	-9	-2	-7
Cc1nc2cc(NC(=O)N3c4ccccc4CC3C)ccc2n1C (stereo not given)	6	68*	-18	3	65*	-3	PPC-1 tox=63*
CC1=C[C@H]2OC(=O)[C@@H](C)[C@H]2C[C@@H]2[C@H]1C[C@@H](O)[C@@]2(C)O	7	12	-8	4	-2	-8
CCO[C@H]1c2c(ccc3ccc(=O)oc23)OC(C)(C)[C@H]1O	-440	.	-3	0	-18	-6
C=CCC(C(=O)OC)(C(=O)OC)c1ccc(C(F)(F)F)cc1[N+](=O)[O-]	13	18	1	-1	-3	7
CC1(C)Cc2nc3sc4c(SCC(=O)O)ncnc4c3cc2CO1	-10	71*	-25	-3	76*	1	PPC-1 tox=75*
COc1ccc(-c2nc3ccccc3s2)cc1	-218	60*	.	.	84*	.	PPC-1 tox=61*
C/C(=N\N1C(=O)c2ccccc2NC1c1ccco1)c1ccccc1O (stereo not given)	-2	46	17	15	76*	10	PPC-1 tox=50*
CCC(=O)Nc1nonc1-c1nc2ccccc2n1CC(C)C	-438	-8	-4	0	12	-4	PPC-1 tox=-13
O=C(Nc1ccc([N+](=O)[O-])cc1)Nc1ccon1	15	.	0	-11	13	1
O=C1NC[C@H](CCCCN2C[C@H](Cc3ccc(O)cc3)N(CCc3ccc(O)cc3)C(=O)C2=O)N(Cc2ccccc2)C1=O	12	.	.	.	0	.
O=C(Nc1ncnc2c1C(c1ccccc1)c1c(ccc3ccccc13)O2)c1ccccc1 (stereo not given)	20	.	-15	8	59*	6
Cc1ccccc1-n1c(C)cc(/C=C(\C#N)C(=O)NCC2CCCO2)c1C (stereo not given)	-104	55*	10	7	25	8
CN=c1scc(C)n1/N=C/c1ccc(O)c(O)c1O	14	6	26	-10	39	-8
CC(=O)c1sc2c(c1OC(=O)c1ccc(Cl)cc1Cl)c(=O)n(-c1ccccc1)c(=S)n2-c1ccccc1	3	29	9	1	15	5	PPC-1 tox=23
O=C1c2cccc3c([N+](=O)[O-])ccc(c23)C(=O)N1Cc1cccnc1	-383	26	.	.	2	.	PPC-1 tox=14
O=[N+]([O-])c1ccc(CCNc2cccc3ccccc23)c([N+](=O)[O-])c1	-25	7	55*	36	0	12
Cc1nn(-c2ccccc2)c(C)c1/C=N\N1CCN(c2ccc(Cl)cc2)CC1	21	1	-12	-8	10	7	PPC-1 tox=3
Nc1nc(CN2CCc3ccccc3C2)nc(Nc2ccccc2)n1	25	4	4	9	1	12
Cc1nn(C)cc1/C=C/C(=O)c1cccs1	-41	23	0	-10	38	-7	PPC-1 tox=6
